Measured values reported in ChEMBL document CHEMBL3988442, “University of Dundee, Small-Polar-MMV Screening Library” (2021).

How the values were obtained:
[1] = biological target: AMP-activated protein kinase, AMPK (Homo sapiens) (UniProt P54646+O43741+P54619+Q9UGJ0+Q9Y478+Q13131+Q9UGI9); assay: AMP-dependent Kinase enzyme assay. An in vitro enzyme assay that detects ADP turnover that is directly proportional to AMPK activity. This uses naive AMPK that is activated during the assay with MK-8722; type: functional; set-up: scale not given: direction of the effect not stated beside the values; conditions: 30 µM
[2] = biological target: T1, Arginase-2, mitochondrial (Homo sapiens) (UniProt P78540); assay: in vitro enzyme assay to detect the production of urea directly proportional to the activity of Arginase II; type: functional; set-up: scale not given: in the data most compounds retested in dose-response had high values; conditions: 30 µM
T1 sequence (whole entry): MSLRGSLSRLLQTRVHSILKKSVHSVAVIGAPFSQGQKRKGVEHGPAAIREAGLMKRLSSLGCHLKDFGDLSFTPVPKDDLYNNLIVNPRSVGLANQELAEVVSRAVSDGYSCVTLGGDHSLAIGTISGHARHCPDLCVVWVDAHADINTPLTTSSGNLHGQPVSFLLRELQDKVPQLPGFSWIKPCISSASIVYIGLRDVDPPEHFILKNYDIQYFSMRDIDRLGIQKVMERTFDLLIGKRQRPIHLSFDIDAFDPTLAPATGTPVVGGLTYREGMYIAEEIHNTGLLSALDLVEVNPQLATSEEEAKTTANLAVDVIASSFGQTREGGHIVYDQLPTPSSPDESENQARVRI

Row | SMILES | Percent Effect [1] [%] | Percent Effect [2] [%]
1 | CN(CCc1ccccc1)Cc1c(C2CCOCC2)[nH]c2ncccc12 | 11.1 | 
2 | CCn1ncnc1C1CC(=O)NCc2nc(N3CCCC3)sc21 (centres undefined) | -10.2 | 
3 | CC(C)Cn1ncc(C(=O)O)c1C1CC1 | 5.05 | 
4 | COCCN(CCOC)C(=O)c1cnn(C)c1C | -3.12 | 
5 | CCOCCOC(C)C(=O)Nc1nccn1Cc1ccccc1 (centres undefined) | -2.1 | 
6 | CSCCC(=O)N1CCN(CC(O)C(C)(C)C)CC1 (centres undefined) | -4.07 | 
7 | CCC[C@@H]1CN(Cc2ccc(C(F)(F)F)nc2)C[C@H]1C(=O)O | -4.32 | 
8 | N#CC1CCN(C(=O)CN2CC(c3ccccc3)CC2=O)CC1 (centres undefined) | 5.49 | 
9 | Cc1cc(C)n(C2CN(c3nc(-c4ccncc4)nc4c3CCC4)C2)n1 | 2.99 | 
10 | Cc1ccccc1C(=O)NC[C@@H]1CCN(C(=O)CN2CCCC2)C[C@H]1O | -0.0834 | 
11 | COc1ccc(CN2C[C@@H]3CC[C@H](C2)N(S(C)(=O)=O)C3)cc1 | 12.6 | 
12 | COCCCNc1ncnc2c1CCN(C(=O)CC1C=CCC1)CC2 (centres undefined) | 11.8 | 
13 | CN(CCc1cccc2ccccc12)Cc1nc(N)nc(N(C)C)n1 | -2.41 | 
14 | CCCn1nnnc1COC(=O)C1Cc2cc(Cl)ccc2O1 (centres undefined) | 6.63 | 
15 | CC(C)C(C)NC(=O)Nc1cccc(OCC#N)c1 (centres undefined) | -3.11 | 
16 | O=C(c1ccc2[nH]cnc2c1)N1CCC(Oc2ccccn2)CC1 | 3.35 | 
17 | CN(C)C(CNC(=O)c1[nH]nc(C2CC2)c1Br)C1CC1 (centres undefined) | -3.39 | 
18 | COc1cc2c(cc1CNCc1cccnc1-n1cccn1)OC(C)C2 (centres undefined) | 5.16 | 
19 | COc1ccc(CCC(=O)N2CCN(c3nc(C)ns3)CC2)cc1 | -3.26 | 
20 | COc1c(C(=O)NC(C)Cc2ccccc2Cl)c(C)nn1C (centres undefined) | 0.464 | 
21 | CC(CC(=O)c1ccco1)NC(=O)c1ccccn1 (centres undefined) | -8.76 | 
22 | COC(=O)C(NC(=O)c1cc(F)cc(F)c1)c1cccnc1 (centres undefined) | 2.18 | 
23 | CN1CCN(C)C(CNc2c(C#N)cnc3ccc(Cl)cc23)C1 (centres undefined) | 8.02 | 
24 | Cc1nsc(N2CCCN(C(=O)CCc3ccsc3)CC2)n1 | -4.46 | 
25 | Cn1cnnc1C1CCCN(c2nc3ccccc3o2)C1 (centres undefined) | -1.42 | 

Row | SMILES | Percent Effect [1] [%] | Percent Effect [2] [%]
26 | O=C(NCc1nnc2n1CCC2)c1cn(-c2cccc(Br)c2)nn1 | 2.86 | 
27 | CCOc1ccc(Cl)cc1CCNC(=O)Cn1ccccc1=O | 16.7 | 
28 | CO[C@@H]1c2ccccc2C2(CCN(C(=O)CNS(C)(=O)=O)CC2)[C@H]1O | 19.3 | 
29 | CC(=O)N1CCc2c(nc(N(C)C)nc2NCCCn2ccnc2C)C1 | 7.72 | 
30 | Cc1ccc(C(=O)NCc2ccnc(C3CCCOC3)n2)s1 (centres undefined) | 7.88 | 
31 | COc1cccc(CC(=O)N2CCc3ncnc(NCCO)c3CC2)c1 | -1.01 | 
32 | CN1N=C(C(=O)NCCc2ccc(OC3CCCC3)cc2)CCC1=O | -0.783 | 
33 | CS(=O)(=O)NC(=O)c1ccn(-c2cccc(Br)c2)n1 | 2.69 | 
34 | CC(=O)c1cnc(NCCN2CCCC2)nc1C | -8.98 | 
35 | Cc1ccoc1CNCc1nnc2n1CC(C(F)(F)F)CC2 (centres undefined) |  | 3.78
36 | Cc1ccc(C(C(=O)O)N2CCCN(Cc3ccccn3)CC2)c(F)c1 (centres undefined) |  | 8.11
37 | Cc1cc(C(=O)N2CCCC(c3nccn3Cc3cscn3)C2)on1 (centres undefined) |  | 9.19
38 | CCOC(=O)Cn1cccc(S(=O)(=O)N2CCCC2)c1=O |  | -11.3
39 | CCC(C(=O)NCc1ccncc1)N(c1ccc(F)cc1)S(C)(=O)=O (centres undefined) |  | 8.11
40 | N#Cc1ccc(OCC(O)CN2CCN(c3nccs3)CC2)cc1 (centres undefined) |  | 5.95
41 | CC1=Nc2c(c(=O)[nH]n2C2CCOCC2)C(c2cccc(O)c2)S1 (centres undefined) |  | 2.7
42 | CN(C)C(=O)CN1CCCC(c2cncc(-c3cccc(Cl)c3)n2)C1 (centres undefined) |  | 1.62
43 | OC(COc1ccccc1)CN1CCN(c2nccs2)CC1 (centres undefined) |  | 4.87
44 | Cc1cc(NC(=O)C2CN(Cc3ccccc3)CCO2)ccn1 (centres undefined) |  | 3.78
45 | CCn1ccnc1C1CCCN(C(=O)c2sc(C)nc2C)C1 (centres undefined) |  | 2.7
46 | COc1ncccc1CNC(=O)N(Cc1ccccc1F)C1CC1 |  | 5.95
47 | CNC(=O)[C@H]1C[C@@H]2CN(C(=O)c3cccnc3)C[C@@H]2N1S(C)(=O)=O |  | 5.95
48 | COc1ccccc1Oc1ncccc1CNC(=O)C(O)C(F)(F)F (centres undefined) |  | 3.78
49 | Cc1nc(N2CCN(C(=O)NCc3cscn3)CC2)sc1C |  | 5.95
50 | Cc1ccc2c(c1)CCC2NCc1c(C)nn(CCO)c1C (centres undefined) |  | 3.78

Row | SMILES | Percent Effect [1] [%] | Percent Effect [2] [%]
51 | CN(Cc1ccccn1)C1CC2(CCN(Cc3ccccn3)CC2)C1 |  | -16.8
52 | CN(C)c1ccc(NC(=O)C2CN(Cc3ccccc3)CCO2)cn1 (centres undefined) |  | 10.3
53 | CN(C)c1ncccc1NC(=O)C1CN(Cc2ccccc2)CCO1 (centres undefined) |  | -8.11
54 | Cc1nn(CCO)c(C)c1CNC1CCc2c(F)cccc21 (centres undefined) |  | 5.95
55 | COc1ccc(NC2CCc3c2[nH]c(=O)n(C2CCCCC2)c3=O)cc1 (centres undefined) |  | 4.87
56 | CC(=O)N[C@@H](C)C(=O)NCc1cccnc1Oc1ccccc1F |  | 2.7
57 | CNC(=O)[C@H]1C[C@@H]2CN(C(=O)c3ccoc3)C[C@@H]2N1S(C)(=O)=O |  | 10.3
58 | O=c1[nH]c2c(c(=O)n1C1CCCCC1)CCC2Nc1ccc(Cl)cc1 (centres undefined) |  | -2.7
59 | CCN1CCC(NC(=O)c2ccc(F)cc2I)CC1 |  | -1.62
60 | CNC(=O)[C@H]1C[C@@H]2CN(C(=O)c3ccc(C)o3)C[C@@H]2N1S(C)(=O)=O |  | 1.62
61 | COc1cc(C(=O)N(CCC#N)Cc2ccccn2)ccc1C |  | 2.7
62 | COc1ccccc1Oc1ncccc1CNC(=O)[C@H](N)CC(C)(C)C |  | 10.3
63 | Cc1nc(NCC2CC2)nc2c1COCC21CCN(CC(=O)N(C)C)C1 (centres undefined) |  | 4.87
64 | CC1=Nc2c(c(=O)[nH]n2C2CCCCC2)C(c2cccnc2)S1 (centres undefined) |  | 2.7
65 | O=C(NCCO)c1coc(CN2CCN(c3ccccc3F)CC2)n1 |  | -8.11
66 | Cn1cc(CC2CCN(C(=O)NCCCc3ccc(O)cc3)C2)cn1 (centres undefined) |  | 7.03
67 | c1ccc(OC2COC3(CCN(CC4CC4)CC3)C2)nc1 (centres undefined) |  | -16.8
68 | CN(Cc1cccnc1)C1CC2(CCN(Cc3ccccn3)CC2)C1 |  | 2.7
69 | Cc1nnsc1C(=O)N1CCCC(c2nccn2Cc2cscn2)C1 (centres undefined) |  | -2.7
70 | COC(=O)CCNC(=O)c1cc(Br)c2c(c1)OCCO2 |  | 5.95
71 | CC(C)NC(=O)[C@]12COC[C@H]1CN(Cc1cnn(C)c1)C2 |  | -13.5
72 | Cc1ccc([C@@H]2CN(S(=O)(=O)N3CCC(C)CC3)C[C@H]2N(C)C)cc1 |  | 7.03
73 | CC1=Nc2c(c(=O)[nH]n2C2CCCC2)C(c2ccc(C(=O)O)cc2)S1 (centres undefined) |  | 7.03
74 | COCc1csc(NC(=O)N2CCC(Cc3cnn(C)c3)C2)n1 (centres undefined) |  | 2.7
